An excerpt weighted towards active compounds, which were near 2.1% of everything screened.
aSyn yeast inh: inhibitors of alpha-synuclein toxicity in yeast; Yeast expressing alpha-synuclein, growth rescue, BacTiter-Glo, 24 h; Potency, µM (doses to about 46.1 µM), actives largely listed as activators; hit rate 0.14% among 370,000; AID 652106; also: nearly all actives have a fitted effect of over 65% in size
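Readout is rescue of growth in alpha-synuclein-expressing yeast, so inhibitors of toxicity appear as activators. Growth after 24 hr at 30 deg C in galactose medium is quantified by luminescence.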
TDP43 rescue: rescues yeast growth from TDP-43 toxicity. TDP-43 expressing yeast growth rescue, BacTiter-Glo, 24 h. Potency, µM (series often up to 46.1 µM), actives largely listed as activators. hit rate 1.8% among 410,000. AID 652104; also: nearly all actives have a fitted effect of over 50% in size
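Growth rescue of TDP-43-toxic yeast measured as ATP luminescence (BacTiter-Glo). Cells grown to mid-log in raffinose, induced in galactose at OD600=0.02, exposed to compound 24 hr at 30 deg C.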
TSG101-PTAP inh: blocks PTAP/TSG101 interaction to inhibit HIV-1 budding; Fluorescence polarization, FITC-PTAP peptide / Tsg101 binding; 340,000 tested, under 10 active; Potency, µM (doses to about 115 µM), hits mostly inhibitors; Q99816; active = well fitted inhibition curve with a large enough effect in the main read-out, with a control signal flat, not every such curve was filed as active; inconclusive = small, poorly fitted or top-dose-only effect, or effect the other way, or a change in a side signal; inactive = no such curve, though single readings can be large or run the other way
Target sequence (Q99816 whole entry, looked up): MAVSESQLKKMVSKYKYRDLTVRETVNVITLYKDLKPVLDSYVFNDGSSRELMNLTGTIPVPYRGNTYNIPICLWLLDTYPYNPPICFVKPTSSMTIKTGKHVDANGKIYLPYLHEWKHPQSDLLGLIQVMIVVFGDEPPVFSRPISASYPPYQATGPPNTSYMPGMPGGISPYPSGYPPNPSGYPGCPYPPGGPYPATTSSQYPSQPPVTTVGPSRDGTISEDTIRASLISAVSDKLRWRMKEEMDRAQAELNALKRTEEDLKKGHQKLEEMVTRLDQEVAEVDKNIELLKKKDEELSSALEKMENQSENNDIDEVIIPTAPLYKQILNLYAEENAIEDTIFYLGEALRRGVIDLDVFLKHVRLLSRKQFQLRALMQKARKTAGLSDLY
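Fluorescence polarization binding of Tsg101 binding domain (10 uM final) to FITC-labeled PTAP peptide (50 nM final) in HEPES pH 7.5 buffer with NaCl, Tween 20, EDTA, TCEP. Compounds added before peptide; binding 20 min at RT.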
Abeta rescue: restores growth of yeast expressing A-beta42 peptide | yeast expressing A-beta42, growth rescue, OD600, 48 h; response scale: 0% DMSO, 100% iron-clioquinol control | Potency, µM (top dose mostly 46.1 µM), most hits filed as activators | hit rate 0.063% among 410,000 | AID 1347071; also: nearly all actives have a fitted effect of over 55% in size
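Yeast A-beta toxicity model in growth medium with pinned compounds, 48 h at 30 C; growth read as absorbance at 600 nm. Normalized to FeCl3/clioquinol equimolar mix (positive) and DMSO (negative).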
FUS yeast rescue: rescues growth of FUS-expressing yeast; S. cerevisiae FUS-expressing, growth rescue, OD600, 24 h; Potency, µM (highest dose often 76.6 µM), usual class: activators; hit rate 0.24% among 390,000; AID 1347120; also: nearly all actives have a fitted effect of over 55% in size
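Cultures pregrown in 2.5% raffinose medium are shifted to minimal medium containing 2% galactose to express toxic FUS. Compounds are tested at several concentrations. After 24hr at 30C, growth is quantified at 600 nm absorbance.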
Hits are given with their value; i = inactive; ? = inconclusive; nt = no result given; [ ] = remark or other dose. Unless noted, calls follow the shape of the dose curve; as a rule, active = well fitted curve in the direction sought with a large enough effect; inconclusive = small, poorly fitted or top-dose-only effect, or another doubt; inactive = no such curve, though single readings can be large; an effect the other way counts as inactive or inconclusive.

SMILES	aSyn yeast inh	TDP43 rescue	TSG101-PTAP inh	Abeta rescue	FUS yeast rescue
O=C(CNc1cccc2ccccc12)N/N=C/c1ccc([N+](=O)[O-])o1	i	20µM	i	i	i
O=C(NCc1nc2ccccc2[nH]1)C1=C[C@@H](c2ccc(C(F)(F)F)cc2)C[C@@H](OCc2ccc(CO)cc2)O1	i	i	i	i	31.6µM
Cc1cn([C@H]2C[C@H](O)[C@@H](CCC(=O)NC(c3ccccc3)c3ccccc3)O2)c(=O)[nH]c1=O	i	i	i	i	i
CC(NC(=O)CCCC1=NS(=O)(=O)c2ccccc2N1)c1ccccc1 (configuration not stated)	nt	i[9.22 µM]	nt	i	i
COc1ccc(-c2csc(C(C)(NC(C)=O)c3ccccc3)n2)cn1 (configuration not stated)	i	i	nt	i	i
CCOC(=O)[C@]12CCCC=C1N(CCC1=CCCCC1)C(=O)[C@H](CC(=O)NCC1CCCCC1)C2	i	22µM	nt	i	?
O=C(Nc1nc(-c2ccccn2)cs1)C1CCCC1	i	20µM	i	?	i
CC(C)(O)c1[nH]c2cc(C(F)(F)F)ccc2c1C(C)(C)O	i	35.5µM	i	?	i
S=C(NCc1ccco1)N1CCN(c2cccc(Cl)c2)CC1	i	i	i	13µM	i
COc1ccc(OC)c2sc(N3CCN(C(=O)C(C)(C)C)CC3)nc12	nt	22µM	nt	i	i
Cc1ccc(S(=O)(=O)N2[C@@H](c3ccc(F)cc3)C(C(=O)O)=CC[C@H]2c2cccc(Cl)c2)cc1	i	22µM	i	i	i
CN1c2ccccc2Oc2nnc(Cl)cc21	16µM	11µM	i	i	i
CC(=O)Nc1ccc(NC(=O)c2nc(SCc3ccccc3F)ncc2Cl)cc1	32µM	nt	nt	nt	nt
CCCn1c(N)c(N(CCOC)C(=O)c2cccc(S(=O)(=O)N3CCCc4ccccc43)c2)c(=O)[nH]c1=O	i	i	i	i	i
COc1ccc(C)cc1NC(=O)C(=O)NCCc1csc(-c2ccc(C)cc2)n1	nt	i	nt	i	i
O=C(Cc1ccccc1)NCCc1csc2nc(-c3ccc(Cl)cc3)nn12	nt	i[9.22 µM]	nt	i	i
CCc1ccc(NC(=O)c2cnn(-c3ccccc3)c2-n2cccc2)cc1	nt	i[9.22 µM]	nt	i	i
C=CCNc1nc(Cl)nc(NC2CCCCC2)n1	i	15.8µM	i	i	i
Cc1nnc(SCc2ccc(F)cc2)s1	i	i	i	i	i
Cc1ccc(Oc2ncnc(N)c2[N+](=O)[O-])cc1C	i	11µM	i	i	i
CCOC(=O)NCc1ccc(Cl)c(Cl)c1	i	17.8µM	i	i	i
O=S(=O)(Nc1nc2ccccc2nc1Cl)c1ccc(F)cc1	i	i	i	?	i
COc1ccccc1N1CCN(C(=O)c2oc3cc(C)cc(C)c3c2C)CC1	i	22.4µM	i	i	?
CC(C)C[C@H](NC(=O)c1nc[nH]c1C(=O)NC(c1ccccc1)c1ccccc1)C(=O)OC(C)(C)C	i	i	?	i	14µM
COc1ccc(-n2nc([N+](=O)[O-])c(=NCCCN3CCCC3=O)n2O)cc1	i	i	i	i	i
SMILES	aSyn yeast inh	TDP43 rescue	TSG101-PTAP inh	Abeta rescue	FUS yeast rescue
COC(=O)c1ccc2c(=O)n(CCCCCC(=O)N3CCN(c4cccc(C)c4C)CC3)c(=O)[nH]c2c1	nt	i	nt	i	?
NC(=S)c1cnn2c(-c3cccc(C(F)(F)F)c3)ccnc12	i	?	i	6.3µM	i
CN(C)CCNC(=O)c1cccc2c(-c3ccc(F)c(F)c3)coc12	i	i	nt	i	i
c1ccc(-c2nc(-c3ccco3)n3ccccc23)cc1	i	25µM	i	i	i
Cc1ccc(Nc2nc3ccccc3s2)c(C)c1	i	25µM	i	i	i
CN(C)c1ccc(/C=C(/NC(=O)c2ccccc2Cl)C(=O)NCCN2CCOCC2)cc1	i	i	i	i	i
Cc1ccc(S(=O)(=O)c2ccc([N+](=O)[O-])cn2)cc1	i	?	i	i	i
CC(C)(C)Cc1c(-c2ccc(Br)cc2)nc2ccc(Cl)cn12	i	?	nt	i	i
CC(=O)c1ccc(N/N=C(/C(N)=O)C2=NC(C)(C)Cc3ccccc32)cc1	i	i	i	i	i
CCOC1=C2CN(S(=O)(=O)c3ccc(C)cc3)[C@H](c3cccc4ccccc34)C[C@H]2[C@H]2C(=O)N(c3ccccc3)C(=O)[C@H]2C1	14µM	i	nt	i	i
CCC(=NCc1ccc(Cl)c(Cl)c1)c1nc(-c2ccco2)oc1O	i	14.1µM	i	i	i
COc1ccc(N2CCN(C(=O)Cc3noc4ccc(C)cc34)CC2)cc1	nt	11µM	nt	i	i
Cc1c(CC(=O)N2CCC(C(=O)O)CC2)c(=O)oc2cc3c(cc12)CCC1(CCCCC1)O3	i	i	i	i	i
COc1ccc(N2CCN(C(=O)Oc3ccc([N+](=O)[O-])cc3)CC2)cc1	i	?	nt	i	i
CCN1C(=O)c2ccccc2Sc2ccc(NC(=O)Nc3cccc([N+](=O)[O-])c3C)cc21	nt	i	nt	i	i
COc1cc(Cl)nn(-c2ccccc2)c1=O	i	i	i	i	nt
O=C(N/N=C/c1c[nH]c2ccccc12)c1cccc(Cl)c1	i	i	i	i	i
COc1ccccc1N1CCN(c2ccc(NC(=O)c3ccc(C)cc3)cc2C(=O)O)CC1	nt	i[9.22 µM]	nt	i	i
CCc1ccc(-c2ccc3nnc(SC)n3n2)cc1	i	16µM	i	nt	i
COc1ccc(C(=O)Nc2ccc3nc(SCC(=O)N(C)c4ccccc4)sc3c2)cc1	nt	22µM	nt	i	?
COc1ccccc1C(=O)N1CCC(c2noc(-c3ccc(S(=O)(=O)N4CCCC4)cc3)n2)CC1	nt	i	nt	i	?
O=C(/C=C/Nc1ccccc1)c1ccccc1	i	i	i	i	i
COc1ccc(CNC(=O)C(=O)NCC(c2cccs2)S(=O)(=O)c2ccc(C)cc2)cc1 (configuration not stated)	nt	i	nt	i	i
Cc1c([N+](=O)[O-])cnc(Sc2ccccc2)c1[N+](=O)[O-]	i	22µM	i	i	i
CCOC(=O)c1c(C)oc2nc(C)nc(NCCc3ccc(SC)cc3)c12	nt	i	nt	i	i
O=C(c1cc(-c2ccc(O)cc2)on1)N1CCN(c2ccccc2)CC1	i	10µM	i	i	i
Cc1nc(N)nc(N)c1-c1ccc(Cl)c(Cl)c1	i	i	i	i	nt
CCC/C=C/c1ccc(CN2C(CC(C)C)C(=O)N(Cc3cn(Cc4ccco4)nn3)CCS2(=O)=O)cc1 (configuration not stated)	i	i	nt	i	?
N#CC1c2ccccc2-c2ccccc2N1C(=O)c1ccccc1 (configuration not stated)	22.4µM	28.2µM	nt	i	i

Assay outcomes as filed in PubChem BioAssay.
